# Assay results taken from the supplement of paper PMC8728848.
# Shown is part of a subset that was picked to be rich in the strongest signals.
# What was measured:
# Assay in all cases: glycan array binding signal (z-score within array); higher = stronger binding
# Conditions in all cases: glycan notation: IUPAC condensed, linker removed
# [1] = target: Fuc(a1-2)Gal(b1-4)Glc
# How it was run: (§1)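 Columns mapping to the same glycan were averaged after glycan names were converted to IUPAC-condensed notation. The data come from 3228 arrays in the Consortium for Functional Glycomics database, limited to those with an available protein sequence. Binding is reported as a within-array Z-score averaged across arrays of one protein sequence and across linkers.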
# [2] = target: Fuc(a1-2)Gal(b1-4)GlcNAc
# How it was run: as §1
# [3] = target: Fuc(a1-2)Gal(b1-4)GlcNAc(b1-3)Gal(b1-4)GlcNAc(b1-3)Gal(b1-4)GlcNAc
# How it was run: as §1
# [4] = target: Fuc(a1-3)GlcNAc
# How it was run: as §1
# [5] = target: Gal(a1-3)Gal(b1-4)[Fuc(a1-3)]GlcNAc
# How it was run: as §1
# [6] = target: Gal(b1-3)[Neu5Ac(a2-6)]GlcNAc(b1-4)Gal(b1-4)Glc
# How it was run: as §1
# [7] = target: Gal(b1-4)Glc6S
# How it was run: as §1
# [8] = target: Gal3S(b1-3)GalNAc
# How it was run: as §1
# [9] = target: Gal4S(b1-4)GlcNAc
# How it was run: as §1
# [10] = target: Gal6S(b1-4)Glc
# How it was run: as §1
# [11] = target: GalNAc(a1-3)Gal
# How it was run: as §1
# [12] = target: Neu5Ac(a2-3)Gal(b1-3)[Fuc(a1-4)]GlcNAc
# How it was run: as §1
# [13] = target: Neu5Ac(a2-3)Gal(b1-4)GlcNAc
# How it was run: as §1
# [14] = target: Neu5Ac(a2-3)Gal(b1-4)[Fuc(a1-3)]GlcNAc(b1-3)Gal(b1-4)[Fuc(a1-3)]GlcNAc(b1-3)Gal(b1-4)[Fuc(a1-3)]GlcNAc
# How it was run: as §1
# [15] = target: Neu5Ac(a2-8)Neu5Ac(a2-8)Neu5Ac(a2-3)Gal(b1-4)Glc
# How it was run: as §1
# [16] = target: Neu5Gc(a2-3)Gal(b1-3)[Fuc(a1-4)]GlcNAc
# How it was run: as §1
# [17] = target: Neu5Gc(a2-3)Gal(b1-4)GlcNAc
# How it was run: as §1
# [18] = target: Neu5Gc(a2-6)Gal(b1-4)GlcNAc
# How it was run: as §1
# [19] = target: Fuc(a1-2)[Gal(a1-3)]Gal(b1-4)GlcNAc
# How it was run: as §1
# [20] = target: Fuc(a1-3)[Gal(b1-4)]GlcNAc(b1-2)Man(a1-6)[Gal(b1-4)GlcNAc(b1-2)Man(a1-3)]Man(b1-4)GlcNAc(b1-4)GlcNAc
# How it was run: as §1
# [21] = target: Fuc(a1-3)[Gal(b1-4)]GlcNAc(b1-4)Gal(b1-4)[Fuc(a1-3)]GlcNAc
# How it was run: as §1
# [22] = target: Gal(a1-3)GalNAc
# How it was run: as §1
# [23] = target: Gal(b1-3)[Fuc(a1-4)]GlcNAc
# How it was run: as §1
# [24] = target: Gal(b1-4)GalNAc(a1-3)[Fuc(a1-2)]Gal(b1-4)GlcNAc
# How it was run: as §1
# [25] = target: Gal(b1-4)GlcNAc
# How it was run: as §1
# [26] = target: Gal(b1-4)GlcNAc(b1-2)Man(a1-3)[Gal(b1-4)GlcNAc(b1-2)Man(a1-6)]Man(b1-4)GlcNAc(b1-4)GlcNAc
# How it was run: as §1
# [27] = target: Gal(b1-4)GlcNAc(b1-3)Gal(b1-3)GlcNAc
# How it was run: as §1
# [28] = target: Glc(a1-6)Glc(a1-6)Glc
# How it was run: as §1
# [29] = target: GlcA(b1-6)Gal
# How it was run: as §1
# [30] = target: GlcNAc(b1-2)Gal(b1-3)GalNAc
# How it was run: as §1
# [31] = target: Man(a1-3)[Man(a1-6)]Man(b1-4)GlcNAc(b1-4)GlcNAc
# How it was run: as §1
# [32] = target: Man(a1-6)Man
# How it was run: as §1
# [33] = target: Neu5Ac(a2-3)Gal(b1-4)GlcNAc(b1-2)Man(a1-3)[GlcNAc(b1-2)Man(b1-4)GlcNAc(b1-2)Man(a1-6)]Man(b1-4)GlcNAc(b1-4)GlcNAc
# How it was run: as §1
# [34] = target: Neu5Ac(a2-3)Gal(b1-4)GlcNAc(b1-2)Man(a1-3)[Neu5Ac(a2-6)Gal(b1-4)GlcNAc(b1-2)Man(a1-6)]Man(b1-4)GlcNAc(b1-4)GlcNAc
# How it was run: as §1
# [35] = target: Neu5Ac(a2-6)Gal(b1-4)GlcNAc
# How it was run: as §1
# [36] = target: Neu5Ac(b2-6)GalNAc
# How it was run: as §1
# [37] = target: Neu5Gc(a2-3)Gal(b1-4)[Fuc(a1-3)]GlcNAc
# How it was run: as §1
# [38] = target: Fuc(a1-2)Gal(b1-4)[Fuc(a1-3)]GalNAc(b1-3)Gal(b1-4)[Fuc(a1-3)]GlcNAc
# How it was run: as §1
# [39] = target: Fuc(a1-2)[GalNAc(a1-3)]Gal(b1-4)GlcNAc
# How it was run: as §1
# [40] = target: Fuc(a1-4)GlcNAc
# How it was run: as §1
# [41] = target: Gal(a1-3)Gal(b1-4)GlcNAc
# How it was run: as §1
# [42] = target: Gal3S(b1-4)GlcNAc6S
# How it was run: as §1
# [43] = target: Gal3S6S(b1-4)GlcNAc
# How it was run: as §1
# [44] = target: Gal3S6S(b1-4)GlcNAc6S
# How it was run: as §1
# [45] = target: Gal4S6S(b1-4)GlcNAc
# How it was run: as §1
# [46] = target: GlcNAc(b1-3)[GlcNAc(b1-4)][GlcNAc(b1-6)]GlcNAc
# How it was run: as §1
# [47] = target: GlcNAc(b1-4)[GlcNAc(b1-6)]GalNAc
# How it was run: as §1
# [48] = target: Kdn(a2-3)Gal(b1-3)GlcNAc
# How it was run: as §1
# [49] = target: Man(a1-2)Man(a1-2)Man(a1-3)Man
# How it was run: as §1
# [50] = target: Man(b1-4)GlcNAc
# How it was run: as §1
# [51] = target: Neu5Ac(a2-3)Gal(b1-3)[Fuc(a1-4)]GlcNAc(b1-3)Gal(b1-4)[Fuc(a1-3)]GlcNAc
# How it was run: as §1
# [52] = target: Neu5Ac(a2-3)Gal(b1-4)GlcNAc(b1-3)Gal(b1-4)GlcNAc
# How it was run: as §1
# [53] = target: Neu5Ac(a2-6)GalNAc(b1-4)GlcNAc
# How it was run: as §1
# [54] = target: Neu5Gc(a2-6)GalNAc
# How it was run: as §1
binder,measurement,setting,value
"RegIIIbeta (Mus musculus), P35230 (protein) MLPPTACSVMSWMLLSCLMLLSQVQGEDSLKNIPSARISCPKGSQAYGSYCYALFQIPQTWFDAELACQKRPGGHLVSVLNSAEASFLSSMVKRTGNSYQYTWIGLHDPTLGAEPNGGGWEWSNNDVMNYFNWERNPSTALDRAFCGSLSRASGFLKWRDMTCEVKLPYVCKFTG",glycan array binding signal (z-score),[1],-0.114
same,glycan array binding signal (z-score),[2],-0.116
same,glycan array binding signal (z-score),[3],0.15
same,glycan array binding signal (z-score),[4],-0.114
same,glycan array binding signal (z-score),[5],-0.098
same,glycan array binding signal (z-score),[6],-0.105
same,glycan array binding signal (z-score),[7],-0.119
same,glycan array binding signal (z-score),[8],-0.124
same,glycan array binding signal (z-score),[9],0.188
same,glycan array binding signal (z-score),[10],-0.116
same,glycan array binding signal (z-score),[11],-0.109
same,glycan array binding signal (z-score),[12],-0.103
same,glycan array binding signal (z-score),[13],-0.071
same,glycan array binding signal (z-score),[14],0.086
same,glycan array binding signal (z-score),[15],-0.118
same,glycan array binding signal (z-score),[16],0.106
same,glycan array binding signal (z-score),[17],-0.116
same,glycan array binding signal (z-score),[18],-0.122
"Codakine (Codakia orbicularis), Q3KVL7_9BIVA (protein) MKILVAVFLVLVVVGTAAAGCPDGWTQFLDLCYIYQSAKASWASAQSSCQALGGILAEPDTACENEVLIHMCRENGDAGSFGPWLGGQKVGGAWQWSSSGAAFDYLRWGPNEPNNSGGNEDCLHYNWLSWNDLRCHYQASYLCQRAAE",glycan array binding signal (z-score),[1],-0.26
same,glycan array binding signal (z-score),[3],-0.235
same,glycan array binding signal (z-score),[19],-0.342
same,glycan array binding signal (z-score),[20],6.48
same,glycan array binding signal (z-score),[21],-0.321
same,glycan array binding signal (z-score),[22],-0.298
same,glycan array binding signal (z-score),[23],-0.203
same,glycan array binding signal (z-score),[24],-0.419
same,glycan array binding signal (z-score),[25],-0.3
same,glycan array binding signal (z-score),[26],4.02
same,glycan array binding signal (z-score),[27],-0.239
same,glycan array binding signal (z-score),[28],-0.317
same,glycan array binding signal (z-score),[29],-0.302
same,glycan array binding signal (z-score),[30],-0.276
same,glycan array binding signal (z-score),[31],4.3
same,glycan array binding signal (z-score),[32],0.449
same,glycan array binding signal (z-score),[12],-0.34
same,glycan array binding signal (z-score),[33],4.82
same,glycan array binding signal (z-score),[34],4.57
same,glycan array binding signal (z-score),[35],-0.224
same,glycan array binding signal (z-score),[36],-0.238
same,glycan array binding signal (z-score),[16],-0.265
same,glycan array binding signal (z-score),[37],-0.234
same,glycan array binding signal (z-score),[18],-0.289
"HMGB1 (Homo sapiens), P09429 (protein) MGKGDPKKPRGKMSSYAFFVQTCREEHKKKHPDASVNFSEFSKKCSERWKTMSAKEKGKFEDMAKADKARYEREMKTYIPPKGETKKKFKDPNAPKRPPSAFFLFCSEYRPKIKGEHPGLSIGDVAKKLGEMWNNTAADDKQPYEKKAAKLKEKYEKDIAAYRAKGKPDAAKKGVVKAEKSKKKKEEEEDEEDEEDEEEEEDEEDEDEEEDDDDE",glycan array binding signal (z-score),[1],-0.488
same,glycan array binding signal (z-score),[38],-0.246
same,glycan array binding signal (z-score),[19],-0.3
same,glycan array binding signal (z-score),[39],-0.269
same,glycan array binding signal (z-score),[21],-0.39
same,glycan array binding signal (z-score),[40],-0.341
same,glycan array binding signal (z-score),[41],-0.418
same,glycan array binding signal (z-score),[42],3.64
same,glycan array binding signal (z-score),[43],3.32
same,glycan array binding signal (z-score),[44],4.75
same,glycan array binding signal (z-score),[45],3.25
same,glycan array binding signal (z-score),[11],-0.403
same,glycan array binding signal (z-score),[46],-0.309
same,glycan array binding signal (z-score),[47],-0.433
same,glycan array binding signal (z-score),[48],-0.363
same,glycan array binding signal (z-score),[49],-0.413
same,glycan array binding signal (z-score),[50],0.327
same,glycan array binding signal (z-score),[51],0.178
same,glycan array binding signal (z-score),[52],0.045
same,glycan array binding signal (z-score),[14],-0.332
same,glycan array binding signal (z-score),[53],0.028
same,glycan array binding signal (z-score),[18],0.015
same,glycan array binding signal (z-score),[54],-0.195
